Test [1] in a line: APR_HepG2_NuclearSize_72hr: Apredica 72-hour HepG2 Assay for Nuclear Size (AID 2282925). As to conditions: high-content imaging, actives raise or lower the signal. A digest of the protocol: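 Read-out: nuclear diameter from Hoechst 33342 images (ArrayScan, 20x, six fields/well), via cell-cycle image analysis. HepG2 were dosed 0.39–200 uM for 72 hr in 0.5% DMSO. Bidirectional fit relative to DMSO.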

The nature of test [2]: ATG_CRE_CIS: Attagene CIS-FACTORIAL HepG2 Assay for human cAMP Responsive Element (CRE) binding protein 3 (AID 2282926). To be noted: HepG2 CRE cis-reporter, Attagene multiplexed mRNA; actives raise or lower the signal. The method, boiled down: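 Readout: fluorescently labelled reporter transcripts resolved by capillary electrophoresis after RT-PCR, taken 24 h post-dosing in transfected HepG2. Endogenous transcription factor activity drives each cis-element reporter; gain or loss of signal fitted relative to DMSO control.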

Test [3] has as its target CCAAT/enhancer-binding protein beta (Homo sapiens) (UniProt P17676). Put plainly: ATG_C_EBP_CIS: Attagene CIS-FACTORIAL HepG2 Assay for human CCAAT/Enhancer Binding Protein (C/EBP) beta (AID 2282927). To be noted: HepG2 Attagene cis-factorial transcription factor reporter; actives raise or lower the signal. The method, boiled down: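 HepG2, transient MRTU transfection, 24 h treatment. RT-PCR plus CE fluorescence; DMSO negative control, bidirectional fit.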

The nature of test [4]: ATG_CMV_CIS: Attagene CIS-FACTORIAL HepG2 Assay for human CMV (Internal Marker) (AID 2282928).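 Note: endpoint acts as a background internal control marker rather than a target.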 As to conditions: HepG2 CMV promoter reporter, transcription factor profiling; actives raise or lower the signal. A digest of the protocol:
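Readout: fluorescent reporter cDNA fragments separated by capillary electrophoresis after RT-PCR and HpaI cut. Cells: HepG2 carrying transfected cis-promoter reporter constructs, dosed 24 h. Endpoint serves as background internal-marker control, fit bidirectionally versus DMSO.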

Test [5] is described as follows: ATG_DR4_LXR_CIS: Attagene CIS-FACTORIAL HepG2 Assay for human Liver X Receptor (LXR), DR4 submotif (AID 2282929). As to conditions: HepG2 Attagene DR4 cis-reporter, mRNA transcription; actives raise or lower the signal. The method, boiled down: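 HepG2 cells transiently transfected with cis-promoter-driven multiplexed reporter units (DR4 element) were dosed for 24 h. Reporter mRNA was quantified by RT-PCR, fluorescent primer extension, HpaI digestion and capillary electrophoresis; bidirectional fitting versus DMSO baseline.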

The target of test [6] is Aryl hydrocarbon receptor (Homo sapiens) (UniProt P35869). Put plainly: ATG_Ahr_CIS: Attagene CIS-FACTORIAL HepG2 Assay for human Aryl Hydrocarbon Receptor (Ahr) (AID 2282930). To be noted: HepG2 AhR cis-factorial reporter transcription; actives raise or lower the signal. The method, boiled down: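 Endogenous factor activity is tracked through cis-promoter reporter units transfected into HepG2 cells. Transcript levels at 24 h are read by fluorescent RT-PCR and capillary electrophoresis, with activity in either direction scored relative to DMSO.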
Aryl hydrocarbon receptor (Homo sapiens), sequence (P35869 whole entry, looked up): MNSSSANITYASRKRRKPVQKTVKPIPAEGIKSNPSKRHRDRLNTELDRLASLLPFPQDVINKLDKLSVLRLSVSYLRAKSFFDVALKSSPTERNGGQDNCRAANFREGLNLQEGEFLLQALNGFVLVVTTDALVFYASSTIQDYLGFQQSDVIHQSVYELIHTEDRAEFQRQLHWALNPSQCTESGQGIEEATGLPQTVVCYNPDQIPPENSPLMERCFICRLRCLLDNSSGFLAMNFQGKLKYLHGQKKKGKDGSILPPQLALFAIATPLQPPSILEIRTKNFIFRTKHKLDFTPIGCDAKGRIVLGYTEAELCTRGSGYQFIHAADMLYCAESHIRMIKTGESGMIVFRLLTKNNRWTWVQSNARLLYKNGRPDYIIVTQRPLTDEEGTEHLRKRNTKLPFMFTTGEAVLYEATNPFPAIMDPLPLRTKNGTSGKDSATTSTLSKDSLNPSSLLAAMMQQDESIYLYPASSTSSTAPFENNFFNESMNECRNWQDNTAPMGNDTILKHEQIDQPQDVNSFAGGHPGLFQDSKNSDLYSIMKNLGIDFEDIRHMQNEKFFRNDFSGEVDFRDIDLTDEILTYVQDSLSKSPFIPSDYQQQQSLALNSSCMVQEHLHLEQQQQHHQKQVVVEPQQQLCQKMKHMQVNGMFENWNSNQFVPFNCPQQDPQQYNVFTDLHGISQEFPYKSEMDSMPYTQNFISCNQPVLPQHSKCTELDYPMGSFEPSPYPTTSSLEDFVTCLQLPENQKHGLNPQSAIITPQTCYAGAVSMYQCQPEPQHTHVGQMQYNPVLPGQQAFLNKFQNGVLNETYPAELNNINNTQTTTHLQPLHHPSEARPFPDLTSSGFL

A short description of test [7]: ATG_AP_2_CIS: Attagene CIS-FACTORIAL HepG2 Assay for human Activator Protein 2 (AP-2) (AID 2282932). As to conditions: HepG2 AP-2 cis-reporter, Attagene transcription factor profiling; actives raise or lower the signal. A digest of the protocol:
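Liver-derived HepG2 line, cis-reporter system measuring endogenous factors; 24 h dosing; reporter mRNA detected by fluorescent RT-PCR and capillary electrophoresis.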

Test [8] is described as follows: ATG_AP_1_CIS: Attagene CIS-FACTORIAL HepG2 Assay for human Activator Protein 1 (AP-1) (AID 2282931). To be noted: HepG2 Attagene cis-factorial AP-1 reporter mRNA; actives raise or lower the signal. The method, boiled down: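 HepG2 cells transiently transfected with cis-element-driven multiplex reporter units; 24 h compound exposure. Reporter mRNA quantified by RT-PCR, FAM-labelled fragments resolved by capillary electrophoresis; bidirectional fit versus DMSO baseline.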

Test [9] can be described thus: ATG_BRE_CIS: Attagene CIS-FACTORIAL HepG2 Assay for human Bone Morphogenetic Protein (BMP) Response Element (BRE) (AID 2282933). To be noted: HepG2 BMP response element reporter, Attagene transcription factor profiling; actives raise or lower the signal. A digest of the protocol: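 Transient MRTU transfection of human HepG2 liver cells; 24 h compound treatment; total RNA isolated, reverse-transcribed, PCR-amplified, 6-FAM labelled, HpaI-cut, capillary electrophoresis. DMSO = negative control/baseline, bidirectional fit.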

Test [10] addresses Retinoic acid receptor alpha (Homo sapiens) (UniProt P10276). As to the kind of experiment: ATG_DR5_RAR_CIS: Attagene CIS-FACTORIAL HepG2 Assay for human Retinoic Acid Receptor Alpha (RARE), DR5 submotif (AID 2282934). To be noted: HepG2 Attagene cis-factorial RARE DR5 reporter, mRNA; actives raise or lower the signal. A digest of the protocol: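 After 24 h of chemical exposure, transiently transfected HepG2 cells were lysed for total RNA; the DR5-regulated reporter transcript was quantified via RT-PCR and capillary electrophoresis, with activity fitted bidirectionally against DMSO.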

Activity calls are given as the source filed them. Rule for the calls: active = hit-call score of the fitted dose curve at least 0.9, where 1 is the maximum; inactive = score below 0.9.

CCAAT/enhancer-binding protein beta (Homo sapiens), sequence (P17676 whole entry, looked up): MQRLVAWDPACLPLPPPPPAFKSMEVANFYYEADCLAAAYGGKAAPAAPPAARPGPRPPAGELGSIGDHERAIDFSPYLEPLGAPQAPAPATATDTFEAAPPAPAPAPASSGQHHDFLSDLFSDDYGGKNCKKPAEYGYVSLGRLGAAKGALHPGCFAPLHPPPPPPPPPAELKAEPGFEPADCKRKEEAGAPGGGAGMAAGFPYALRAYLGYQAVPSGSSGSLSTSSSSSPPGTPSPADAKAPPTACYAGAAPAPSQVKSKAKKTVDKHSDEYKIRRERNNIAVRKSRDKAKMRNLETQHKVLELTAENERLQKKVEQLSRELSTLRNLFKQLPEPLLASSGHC
Retinoic acid receptor alpha (Homo sapiens), sequence (P10276 whole entry, looked up): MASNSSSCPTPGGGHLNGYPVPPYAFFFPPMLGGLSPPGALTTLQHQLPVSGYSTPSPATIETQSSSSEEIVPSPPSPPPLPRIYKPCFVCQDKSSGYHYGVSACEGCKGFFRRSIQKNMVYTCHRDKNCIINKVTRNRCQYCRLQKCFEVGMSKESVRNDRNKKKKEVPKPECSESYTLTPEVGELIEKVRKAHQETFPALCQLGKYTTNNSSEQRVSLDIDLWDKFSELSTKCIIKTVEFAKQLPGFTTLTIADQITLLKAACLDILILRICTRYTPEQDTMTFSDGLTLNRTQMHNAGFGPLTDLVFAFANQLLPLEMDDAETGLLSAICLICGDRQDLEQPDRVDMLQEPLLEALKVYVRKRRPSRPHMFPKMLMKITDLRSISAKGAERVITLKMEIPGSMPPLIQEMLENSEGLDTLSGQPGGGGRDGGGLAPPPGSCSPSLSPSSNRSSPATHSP

As for `COC(=O)c1ccc(O)cc1`, the result in test [1], in test [2], in [3], in [4], in test [5] and in test [6] was inactive. In test [7], the outcome was inactive.
Take `CN[C@H]1CC[C@@H](c2ccc(Cl)c(Cl)c2)c2ccc(S(N)(=O)=O)cc21`: the result in test [1], in test [2], in test [3], in test [4], in test [5] and in [6] was inactive. For the same compound, the call in test [8], in test [7] and in test [9] was inactive.
On to `CC1(C)CC(N=C=O)CC(C)(CN=C=O)C1` (configuration not stated), for which the compound was called inactive in test [1], in test [2], in test [3], in test [4], in [5] and in [6]. Moreover, the compound was called inactive in test [8], in test [7], in [9] and in test [10].
With `Cc1cccc(Nc2cc(Cl)nc(SCC(=O)O)n2)c1C`, the result in test [1], in test [2], in test [3], in test [4], in test [5] and in [6] was inactive. For the same compound, the compound was classed as inactive in test [8], in test [7], in [9] and in [10].
`CCNc1cccc(C)c1`: the outcome in [1], in [2], in test [3], in [4], in [5] and in test [6] was inactive. In addition, the compound was classed as inactive in [8], in test [7] and in test [10].
One may read the AC50 as the concentration at which the activity in the assay is half-maximal. `O=C(O)Cc1ccccc1Nc1c(Cl)cccc1Cl`: the call in test [1], in test [2], in test [3], in test [4] and in [7] was inactive. Moreover, the concentration at half-maximal activity (AC50) in test [5] is 68.7 µM (active); in test [6], 67.3 µM (active).
For the compound `COc1cccc2c1C(=O)c1c(O)c3c(c(O)c1C2=O)C[C@@](O)(C(=O)CO)C[C@@H]3O[C@H]1C[C@H](N)[C@H](O)[C@H](C)O1`, the compound was classed as inactive in test [1], in test [2], in [3] and in test [6]. The AC50 was 1.19 µM (active) in test [4], 0.957 µM (active) in test [5] and 3.75 µM (active) in test [7].
Take `CCCCCC(=O)O`: the outcome in [1], in [2], in [3], in test [4], in [5] and in test [7] was inactive. Also, the AC50 in test [6] was 82.2 µM (active).
In the case of `CCCCC(CC)COC(=O)CC(C(=O)OCC(CC)CCCC)S(=O)(=O)O` (configuration not stated), the result in [1], in test [2], in [3], in test [4], in test [5] and in [6] was inactive. The call in test [8], in test [7] and in test [10] was inactive.
With `Nc1ccc(S(=O)(=O)c2ccc(N)cc2)cc1`, the compound was classed as inactive in [1], in test [2], in [3], in [4], in test [5] and in test [6]. In addition, the compound was classed as inactive in test [8], in test [7] and in test [9].
Consider `Nc1nc(N)c2nc(CNc3ccc(C(=O)N[C@@H](CCC(=O)O)C(=O)O)cc3)cnc2n1`, for which the call in test [1], in test [2], in test [3], in [5], in test [6] and in [7] was inactive. Also, the compound was called inactive in test [9] and in test [10]. In addition, the AC50 is 0.00818 µM (active) in test [4] and 0.00864 µM (active) in [8].
On to `CC(=O)Oc1ccccc1C(=O)O`, for which the compound was called inactive in [1], in [2], in test [3], in test [4], in test [5] and in [6]. The outcome in test [7], in [9] and in test [10] was inactive. Further, the concentration at half-maximal activity (AC50) in test [8] was 61.1 µM (active).
As to `CCCCOC(=O)CCCCCCCCC(=O)OCCCC`, the compound was called inactive in test [1], in [2], in [3], in [4], in test [6] and in [8]. In addition, the result in test [7] and in [9] was inactive. The AC50 in test [5] was 144 µM (active).
In the case of `COc1ccc2c(c1)c(CC(=O)O)c(C)n2C(=O)c1ccc(Cl)cc1`, the compound was classed as inactive in test [1], in test [2], in [3], in test [4], in [5] and in test [6]. Besides, the result in [8], in test [7] and in [10] was inactive.
Turning to `CC1=C(/C=C/C(C)=C/C=C/C(C)=C/CO)C(C)(C)CCC1`, the outcome in test [1], in test [2] and in test [3] was inactive. The AC50 is 193 µM (active) in test [4], 65.6 µM (active) in test [5], 104 µM (active) in [6] and 164 µM (active) in [7].
Take `FC(F)(F)C(F)(F)C(F)(F)C(F)(F)C(F)(F)C(F)(F)CCI`: the compound was called inactive in [1], in [2], in test [3], in test [4], in test [5] and in test [7]. In addition, the outcome in test [10] was inactive. Moreover, in [6], the concentration at half-maximal activity (AC50) was 32.1 µM (active).
Consider `NCC1(Cc2noc(=O)[nH]2)CCCCC1`, for which the compound was classed as inactive in [1], in test [2], in test [3], in [4], in test [5] and in test [6]. In addition, the compound was classed as inactive in test [7], in test [9] and in [10].
In the case of `COc1cc(-c2nc(NC(=O)c3cc4cc(C)cc(C)c4n3CC(=O)O)sc2CCC2CCCCC2)c(OC)cc1Cl`, the result in test [1] and in test [5] was inactive. The AC50 in [2] was 36 µM (active); in test [3], 4.79 µM (active); in test [4] it was 3.3 µM (active); in test [6] it was 10.4 µM (active); in [7], 10.4 µM (active); in [9], 10.4 µM (active).
For the compound `CNC(=O)[C@H]1O[C@@H](n2cnc3c(NCc4cc(Cl)ccc4OCc4cc(C)no4)ncnc32)[C@H](O)[C@@H]1N`, the result in [1], in test [2], in test [3], in test [4], in test [5] and in [6] was inactive. In addition, the call in test [7] and in [9] was inactive.
In the case of `O=C(OCCCCCOC(=O)c1ccccc1)c1ccccc1`, the compound was classed as inactive in test [1], in test [2], in test [3], in [4], in test [5] and in test [6]. Further, the result in [7] and in [10] was inactive.
`Oc1ccc2ccccc2c1N=Nc1ccccc1`: the outcome in [1], in [2], in test [3], in [4], in test [5] and in test [7] was inactive. Further, the result in test [9] and in test [10] was inactive. Moreover, in test [6], the AC50 was 0.0105 µM (active).
`CC(C)(C)c1cc(O)c(C(C)(C)C)cc1O`: the AC50 in test [1] was 26 µM (active); in test [2], 23 µM (active); in test [3] it was 89.1 µM (active); in test [4], 30.2 µM (active); in [5], 29.5 µM (active); in [9] it was 30.4 µM (active). In addition, the call in test [6] and in [7] was inactive.

These data come from PubChem BioAssay (EPA / NIEHS).
